Assay results taken from PubChem BioAssay (NCATS).
Records with an inconclusive call do not appear. Active and inactive are the calls of the source. Calls come from the whole dose curve; as a rule, active = well fitted curve in the direction sought with a large enough effect; inconclusive = small, poorly fitted or top-dose-only effect, or another doubt; inactive = no such curve, though single readings can be large; an effect the other way counts as inactive or inconclusive.

Experiments:
Hek293T = test: Primary qHTS to identify gynecologic anti-cancer compounds using libraries of approved drugs and bioactive compounds (AID 1345084); conditions: Gynecologic cancer cell panel viability, ATPlite luminescence, 48 h, control line for the selectivity index; series mostly up to 57.5 µM; note: nearly all actives have a fitted effect of over 55% in size
How it was run: (§1)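 Luminescence from the ATPlite ATP-monitoring reagent indicates viable cell number; lower signal means cytotoxicity. Cells received compound 16 h after seeding and were exposed for 48 h across five concentrations.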

JEG-3 = test: as above; conditions: Gynecologic cancer cell panel viability, ATPlite luminescence, 48 h; series mostly up to 57.5 µM
How it was run: as §1

OV90 = test: as above; conditions: Gynecologic cancer cell panel viability, ATPlite luminescence, 48 h; series mostly up to 57.5 µM
How it was run: as §1

PA-1 = test: as above; conditions: Gynecologic cancer cell panel viability, ATPlite luminescence, 48 h; series mostly up to 57.5 µM
How it was run: as §1

SKOV3 = test: as above; conditions: Gynecologic cancer cell panel viability, ATPlite luminescence, 48 h; series mostly up to 57.5 µM
How it was run: as §1

Tov-21-G = test: as above; conditions: Gynecologic cancer cell panel viability, ATPlite luminescence, 48 h; series mostly up to 57.5 µM
How it was run: as §1

Tov112D = test: as above; conditions: Gynecologic cancer cell panel viability, ATPlite luminescence, 48 h; series mostly up to 57.5 µM
How it was run: as §1

[1] = Drug repurposing screens with cells derived from glioblastoma tumor samples (AID 1345199); conditions: GBM patient neurospheres viability, ATP luminescence, 48 h; note: nearly all actives have a fitted effect of over 40% in size
How it was run: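 Primary testing used CD133+ neurospheres from four GBM patients, seven concentrations, 48 h exposure and ATP-based viability; confirmation added three slower-growing patient lines.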

[2] = at 45.9 µM (top of the series), tumour line B
[3] = at 45.9 µM (top of the series), tumour line D
[4] = at 46 µM (top of the series), tumour line A
[5] = at 46.1 µM (top of the series), tumour line C
[6] = at 20 µM (top of the series), tumour line C
[7] = at 21.2 µM (top of the series), tumour line B
[8] = at 21.2 µM (top of the series), tumour line D
% is set by controls: 0 for no effect and ±100 for the full control effect; potency is the fitted concentration of half-maximal effect.

CCOc1cc(OCC)c(C(=O)CCC(=O)O)cc1OCC
inactive: Potency (Hek293T) | Potency (JEG-3) | Potency (OV90) | Potency (PA-1) | Potency (SKOV3) | Potency (Tov-21-G) | Potency (Tov112D) | activity, negative = cell killing [1, 2] -2.96% | activity, negative = cell killing [1, 3] -2.05% | activity, negative = cell killing [1, 4] -23.5% | activity, negative = cell killing [1, 5] -10.2%

CC(=O)Nc1ncc([N+](=O)[O-])s1
inactive: Potency (Hek293T) | Potency (JEG-3) | Potency (OV90) | Potency (PA-1) | Potency (SKOV3) | Potency (Tov-21-G) | Potency (Tov112D) | activity, negative = cell killing [1, 2] -7.38% | activity, negative = cell killing [1, 3] -8.31% | activity, negative = cell killing [1, 5] -21.7%

COc1cc(C(=O)N2CCCCCCC2)cc(OC)c1OC
inactive: Potency (Hek293T) | Potency (JEG-3) | Potency (OV90) | Potency (PA-1) | Potency (SKOV3) | Potency (Tov-21-G) | Potency (Tov112D) | activity, negative = cell killing [1, 2] -16.1% | activity, negative = cell killing [1, 3] -20.1%

CCc1cc(Cl)c(OC)c(C(=O)NC[C@@H]2CCCN2CC)c1O
inactive: Potency (Hek293T) | Potency (JEG-3) | Potency (OV90) | Potency (PA-1) | Potency (SKOV3) | Potency (Tov-21-G) | Potency (Tov112D)

Clc1cccc(C(c2ccc3nc[nH]c3c2)n2ccnc2)c1 (stereo not given)
inactive: Potency (Hek293T) | Potency (JEG-3) | Potency (OV90) | Potency (PA-1) | Potency (SKOV3) | Potency (Tov-21-G) | Potency (Tov112D)

CC(C)=CCOc1ccc(/C=C/C(=O)c2ccc(OCC=C(C)C)cc2OCC(=O)O)cc1
inactive: Potency (Hek293T) | Potency (JEG-3) | Potency (OV90) | Potency (PA-1) | Potency (SKOV3) | Potency (Tov-21-G) | Potency (Tov112D) | activity, negative = cell killing [1, 2] 16% | activity, negative = cell killing [1, 3] -25.2% | activity, negative = cell killing [1, 5] -4.09%

CC(C)(C)NCC(O)COc1cccc2c1C[C@H](O)[C@H](O)C2 (stereo not given in full)
inactive: Potency (Hek293T) | Potency (JEG-3) | Potency (OV90) | Potency (PA-1) | Potency (SKOV3) | Potency (Tov-21-G) | Potency (Tov112D) | activity, negative = cell killing [1, 6] -4.25% | activity, negative = cell killing [1, 7] -2.25% | activity, negative = cell killing [1, 8] -3.22% | activity, negative = cell killing ([1]; at 21.3 µM (top of the series), tumour line A) -16.2%

C[C@@H](O)[C@H]1C(=O)N2C(C(=O)O)=C(S[C@@H]3CN[C@H](CNS(N)(=O)=O)C3)[C@H](C)[C@H]12
inactive: Potency (Hek293T) | Potency (JEG-3) | Potency (OV90) | Potency (PA-1) | Potency (SKOV3) | Potency (Tov-21-G) | Potency (Tov112D) | activity, negative = cell killing [1, 2] -1.99% | activity, negative = cell killing [1, 3] 1.38% | activity, negative = cell killing [1, 4] -14.9% | activity, negative = cell killing [1, 5] -16.7%

C[N+]12CCC(CC1)C(OC(=O)C(O)(c1ccccc1)c1ccccc1)C2 (stereo not given)
inactive: Potency (Hek293T) | Potency (JEG-3) | Potency (OV90) | Potency (PA-1) | Potency (SKOV3) | Potency (Tov-21-G) | Potency (Tov112D) | activity, negative = cell killing [1, 6] -3.46% | activity, negative = cell killing [1, 7] -10.6% | activity, negative = cell killing [1, 8] -5.49%

COc1ccc(CN(CCN(C)C)c2ncccn2)cc1
inactive: Potency (Hek293T) | Potency (JEG-3) | Potency (OV90) | Potency (PA-1) | Potency (SKOV3) | Potency (Tov-21-G) | Potency (Tov112D) | activity, negative = cell killing [1, 2] -6.69% | activity, negative = cell killing [1, 5] -7.28%

OCc1ccccn1
inactive: Potency (Hek293T) | Potency (JEG-3) | Potency (OV90) | Potency (PA-1) | Potency (SKOV3) | Potency (Tov-21-G) | Potency (Tov112D) | activity, negative = cell killing [1, 2] -0.907% | activity, negative = cell killing [1, 3] 14.9% | activity, negative = cell killing [1, 4] -24% | activity, negative = cell killing [1, 5] -5.53%

O=S(c1cc(Cl)cc(Cl)c1O)c1cc(Cl)cc(Cl)c1O
inactive: Potency (Hek293T) | Potency (JEG-3) | Potency (OV90) | Potency (PA-1) | Potency (SKOV3) | Potency (Tov-21-G) | Potency (Tov112D) | activity, negative = cell killing [1, 2] -23.8% | activity, negative = cell killing [1, 3] -25% | activity, negative = cell killing [1, 5] -26.7%
active: Potency ([1]; tumour line A) 28.2 µM

c1ccc(-c2nc[nH]c2-c2ccccc2)cc1
inactive: Potency (Hek293T) | Potency (JEG-3) | Potency (OV90) | Potency (PA-1) | Potency (SKOV3) | Potency (Tov-21-G) | Potency (Tov112D) | activity, negative = cell killing [1, 2] -16.2%

CCOC(=O)c1ccc(N)cc1
inactive: Potency (Hek293T) | Potency (JEG-3) | Potency (OV90) | Potency (PA-1) | Potency (SKOV3) | Potency (Tov-21-G) | Potency (Tov112D) | activity, negative = cell killing [1, 8] -25.1%
active: Potency ([1]; tumour line B) 14.1 µM

CC(C)(C)CC(C)(C)c1ccc(O)c(-n2nc3ccccc3n2)c1
inactive: Potency (Hek293T) | Potency (JEG-3) | Potency (OV90) | Potency (PA-1) | Potency (SKOV3) | Potency (Tov-21-G) | Potency (Tov112D)

CC(=O)Nc1ccc(S(=O)(=O)Nc2ccc([N+](=O)[O-])cc2)cc1
inactive: Potency (Hek293T) | Potency (JEG-3) | Potency (OV90) | Potency (PA-1) | Potency (SKOV3) | Potency (Tov-21-G) | Potency (Tov112D) | activity, negative = cell killing [1, 2] -8.95% | activity, negative = cell killing [1, 3] -28.3% | activity, negative = cell killing [1, 5] 10.9%

N/C(=N\N=C\c1ccc(Cl)cc1)N/N=C/c1ccc(Cl)cc1
inactive: Potency (Hek293T) | Potency (JEG-3) | Potency (OV90) | Potency (PA-1) | Potency (Tov-21-G) | Potency (Tov112D)
active: Potency (SKOV3) 31.6 µM

C/C=C/c1ccc(O)c(OC)c1
inactive: Potency (Hek293T) | Potency (JEG-3) | Potency (OV90) | Potency (PA-1) | Potency (SKOV3) | Potency (Tov-21-G) | Potency (Tov112D) | activity, negative = cell killing [1, 2] -4.55% | activity, negative = cell killing [1, 3] -0.156% | activity, negative = cell killing [1, 5] -3.58%

CC(=O)O[C@]1(C(C)=O)CC[C@H]2[C@@H]3C=C(Cl)C4=CC(=O)CC[C@]4(C)[C@H]3CC[C@@]21C
inactive: Potency (Hek293T) | Potency (JEG-3) | Potency (OV90) | Potency (PA-1) | Potency (SKOV3) | Potency (Tov-21-G) | Potency (Tov112D) | activity, negative = cell killing [1, 2] -21.1%

CN1CCN(c2c(F)cc3c(=O)c(C(=O)O)cn4c3c2SCC4)CC1
inactive: Potency (Hek293T) | Potency (JEG-3) | Potency (OV90) | Potency (PA-1) | Potency (SKOV3) | Potency (Tov-21-G) | Potency (Tov112D) | activity, negative = cell killing [1, 2] -10.6% | activity, negative = cell killing [1, 5] -19.6%
